# Screening results (PubChem)
# Sampled rows, rich in hits. Any-hit rate of the full collection: about 4.6%.
# TRHR ag: qHTS for Small Molecule Agonists and Allosteric Enhancers of Human TRH Receptor: Primary Screen for Agonists; Thyrotropin-releasing hormone receptor (Homo sapiens), P34981; TRHR cells, calcium flux fluo-8, FDSS agonist mode; activation, % at 2 µM; hit rate 0.18% among 360,000; AID 493084, 2011; further: 0% is about no effect
# Target sequence (P34981 whole entry, looked up): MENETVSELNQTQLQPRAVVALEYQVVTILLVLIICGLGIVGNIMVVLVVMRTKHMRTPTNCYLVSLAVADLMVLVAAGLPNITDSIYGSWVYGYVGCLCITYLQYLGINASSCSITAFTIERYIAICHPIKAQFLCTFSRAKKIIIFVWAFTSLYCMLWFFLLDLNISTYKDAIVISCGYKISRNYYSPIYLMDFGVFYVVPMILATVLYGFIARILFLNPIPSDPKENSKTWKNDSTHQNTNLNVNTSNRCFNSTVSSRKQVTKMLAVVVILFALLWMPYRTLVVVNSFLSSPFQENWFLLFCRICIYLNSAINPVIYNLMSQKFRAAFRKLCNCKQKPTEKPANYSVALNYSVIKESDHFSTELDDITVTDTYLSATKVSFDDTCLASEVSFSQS
#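 Agonist-mode FDSS calcium read (Ex 480/Em 530, 1 s cycles) in 1536-well TRHR cells with fluo-8 dye, after 10-cycle baseline and 23 nL compound addition; TRH at EC20 (10 nM final) added afterwards for the enhancer phase.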
# D1 potentiator: Potentiators of Human D1 Dopamine Receptor: qHTS; AID 504651, 2011; D(1A) dopamine receptor (Homo sapiens), P21728; HEK293 TREx D1 cells, calcium flux, dopamine EC20 potentiation; hit rate 0.036% among 360,000; potentiation, % at 10 µM; in the data active means potentiation above about 30%; further: 0% is about no effect
# D1 agonist: Allosteric Agonists of the Human D1 Dopamine Receptor: qHTS; D(1A) dopamine receptor (Homo sapiens), P21728; activation, % at 2 µM; HEK293 T-REx D1 cells, calcium flux, agonist mode; hit rate 1% among 360,000; further: 0% is about no effect
#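 Inducible HEK293 T-REx D1 cells, force-coupled to calcium signalling, were plated at 4000 cells/well with tetracycline and held overnight at 30 C. After no-wash calcium dye loading, compound-evoked calcium rise over 180 s flagged agonists.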
# TRHR PAM: qHTS for Small Molecule Agonists and Allosteric Enhancers of Human TRH Receptor: Primary Screen for Enhancers; Thyrotropin-releasing hormone receptor (Homo sapiens), P34981; hit rate 0.66% among 360,000; enhancement, % at 2 µM; TRHR cells, fluo-8 calcium fluorescence, EC20 TRH enhancement; in the data active means enhancement above about 30%; further: 0% is about no effect
#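 Enhancer read-out: after compound pinning and an initial kinetic agonist-mode read, an EC20 of TRH (10 nM final) was injected and fluo-8 calcium signal (Ex 480/Em 530) followed at 1 s/cycle for 100 cycles in TRHR-expressing cells.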
# D1 antagonist: Antagonist of Human D 1 Dopamine Receptor: qHTS; D(1A) dopamine receptor (Homo sapiens), P21728; HEK293 TREx D1 cells, calcium flux, dopamine EC80; stronger effect = lower value; activity change, negative = inhibition, % at 10 µM; hit rate 3.2% among 360,000; in the data active means activity change below about -30%; further: on the % scale 0 is the no-effect control and ±100 the full control effect
#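 Tetracycline-induced HEK293 T-REx cells with force-coupled D1 receptor were loaded with a no-wash calcium dye. Compound was added after a 10 s baseline and read kinetically for 180 s; EC80 dopamine was then added and calcium flux followed another 180 s.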
# * = called active by the depositor; . = no result shown. Unless noted, no stated cut-off is given here; in the data, active means activation above about 30%; inactive means the rest.
SMILES,TRHR ag,D1 potentiator,D1 agonist,TRHR PAM,D1 antagonist
NC1=NC2(CCN(Cc3ccccc3)CC2)n2c(nc3ccccc32)N1,1,-10,1,3,-43*
NC(=Nc1ccc(Br)cc1)c1ccccc1,19,0,45*,-15,-39*
Cn1c(=O)oc2cc(S(=O)(=O)NCCC(=O)NCCc3ccc(Cl)cc3)ccc21,1,-6,1,-3,-11
N#CC(C#N)=C1C=CC=CN1/C(=C\c1ccco1)C(=O)c1ccccc1,0,-7,0,-7,-75*
CCC(=O)Nc1nc2ccccc2n1CCN(CC)CC,0,-8,3,-12,1
CC(C)C[C@@H](CN(C)N=O)N(C[C@H](Cc1ccccc1)N(CCc1ccccc1)N=O)N=O,1,-1,15,-5,-2
COc1ccc(N2C(=O)CC(Nc3cccc([N+](=O)[O-])c3)C2=O)cc1 (stereo not given),0,-2,6,-6,-33*
Cc1cc(NC(=O)C(C)C)ncc1NC(=O)c1ccccn1,2,-2,4,5,-17
COc1cccc(C2Nc3ccccc3NC3=C2C(=O)CC(C)(C)C3)c1OC (stereo not given),1,6,8,35*,19
COc1ccc(C(=O)C[n+]2cccc(Br)c2)cc1,0,-4,2,7,-16
CCC(C(=O)OCC(=O)NC(=O)c1ccccc1OC)c1ccccc1 (stereo not given),0,-1,8,6,-2
O=C(COC(=O)CNC(=O)c1cccc(F)c1)NCCC1=CCCCC1,0,-7,0,3,3
Cc1c(CCO)c(=O)[nH]n1C(=O)c1ccc(F)cc1,0,-9,1,2,-31*
O=C(CSc1ccccc1C(=O)NCc1ccccc1)NC1CCCCCCC1,-1,-5,2,-7,-84*
O=c1cc(/N=C/c2coc3c(ccc4ccccc43)c2=O)[nH]c(=S)[nH]1,0,1,7,-1,-31*
COc1ccc(NC(=O)CSCC(=O)N(C)CCOc2ccc(Cl)cc2)cc1,0,-11,0,-2,-3
O=C(Nc1nnc(SCC(=O)N2CCOCC2)s1)C1CC(=O)N(c2ccc(F)cc2)C1 (stereo not given),1,-4,0,1,-47*
CCOC(=O)c1cccnc1SCC(=O)N(C)c1ccccc1,0,1,5,3,-44*
CCN(CC)c1ccc(C(=O)OCc2cc(=O)oc3cc(O)ccc23)cc1,0,-11,2,-6,-33*
CC(=O)NC1=NN(C(C)=O)C(C)(c2cccnc2)S1 (stereo not given),0,-2,7,3,-46*
CCOC(=O)C1=C(C)Nc2ccccc2N=C1NC(=O)Cc1ccc(OC)cc1,0,-5,1,-1,-81*
NS(=O)(=O)c1ccc(CCNC(=O)CNCCc2ccccc2)cc1,-1,-6,1,-4,16
COc1cc(CNCc2ccccn2)ccc1OCc1ccc(Cl)cc1,1,-8,24,9,-9
CCSc1nnc(NC(=O)Cc2ccc(OC)c(OC)c2)s1,0,-9,2,-5,-33*
COc1ccc(NC(=O)CN2CCN(C(=O)c3ccco3)CC2)c(OC)c1,0,-3,4,9,3
COc1cccc(Nc2nc3cc(C)ccc3nc2NS(=O)(=O)c2ccc(Cl)cc2)c1,6,-4,58*,-1,-50*
Cc1nnc(SCc2ccc(F)cc2)s1,0,6,1,2,8
